Assay results published in PubChem BioAssay AID623870 (Broad Institute, 2012).
The whole screen tested about 390,000 compounds, of which about 2,600 (0.67%) were called active.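 How the source made its calls: active means mean inhibition of replicates at least 50% and at least half of replicates each reaching 50%; inconclusive means half or more replicates reach 50% but mean below 50%; inactive means the rest.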 Many of the other results were omitted from the sample, so actives are more common in it than they were.

Each molecule was assayed against Transforming acidic coiled-coil-containing protein 3 (Homo sapiens) (UniProt Q9Y6A5) (assay: inhibitors of ARNT PAS-B binding to TACC3 – biochemical, AlphaScreen, single concentration, primary screen (AID 623870;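 further: 0% = complete ARNT plus TACC3 wells and 100% = ARNT alone without TACC3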)). Settings: AlphaScreen His-ARNT PAS-B/GST-TACC3 binding, luminescence; at 9.99 µM; active compounds read high; TACC3 fragment carries E629A point mutation.

inhibition, inactive:
COc1ccccc1-c1cn(CC[C@@H]2CC[C@@H](NC(=O)c3ccccc3F)[C@H](CO)O2)nn1 1.05%, C[C@@H]1CN([C@@H](C)CO)C(=O)CCCn2cc(nn2)CO[C@H]1CN(C)C(=O)Nc1ccc(N2CCCCC2)cc1 4.48%, CC(C)NC(=O)N1[C@@H]2c3ccc(-c4ccc(F)cc4)c(=O)n3C[C@@H]2[C@@H](CO)[C@@H]1C(=O)N1CCOCC1 17.2%, CCNC(=O)C[C@H]1CC[C@@H]2[C@H](COc3ccc(NC(=O)Nc4cccc(Cl)c4)cc3C(=O)N2C)O1 4.93%, COc1ccc(Cl)cc1NC(=O)c1cccc(N2C(=O)C3CC=CCC3C2=O)c1 (centres undefined) 3.74%, COc1ccccc1NC(=O)N(C)C[C@@H]1Oc2ncc(C#CCC(C)C)cc2C(=O)N([C@@H](C)CO)C[C@@H]1C -5.04%, COc1cc(Cl)cc(C2NC(=O)NC(C)=C2C(=O)NCc2ccccc2)c1O (centres undefined) -0.141%, CC[C@H](C)[C@@H](C(=O)N1CCNCC1)n1cc([C@@H](N)Cc2ccc(O)cc2)nn1 -3.75%, CC(C)OC(=O)N(C)C[C@@H]1OCc2ccccc2-c2c(n(C)c3ccccc23)C(=O)N([C@H](C)CO)C[C@H]1C 5.73%, O=c1/c(=C/c2ccc(CNS(=O)(=O)c3ccccc3)o2)sc2n1CCN=2 40.1%, O=C(C[C@@H]1C[C@@H]2c3cc(NC(=O)C4CCC4)ccc3O[C@@H]2[C@@H](CO)O1)NCc1ccccc1 -8.97%, COc1ccc(CNC(=O)C[C@H]2C[C@@H]3c4cc(NC(=O)NC5CCCC5)ccc4O[C@@H]3[C@H](CO)O2)cc1 -2.96%, O=C(COC(=O)CCCN1C(=O)c2cccc3cccc(c23)C1=O)NC1CCS(=O)(=O)C1 (centres undefined) 7.07%, C[C@@H]1CN([C@H](C)CO)C(=O)Cc2cc(NC(=O)CCCN(C)C)ccc2O[C@H]1CN(C)CC1CCCCC1 0.403%, Cc1ccc(Cc2nnc(SCC(=O)Nc3ccccc3C)[nH]c2=O)cc1 -1.06%, O=C([C@H]1[C@H](CO)[C@H]2Cn3c(ccc(-c4ccccc4)c3=O)[C@@H]1N2Cc1cccnc1)N1CCOCC1 42.2%, O=C(NCc1cccnc1)c1nc(-c2cccs2)no1 -5.94%, COc1ccc(NC(=O)O[C@@H](c2ccc(OCCO)cc2)[C@@H](C)CCO)cc1 -10.6%, C[C@H](CO)N1C[C@H](C)[C@H](CN(C)C)Oc2ccc(NC(=O)Cc3ccccc3)cc2CC1=O -9.42%, O=C(C[C@@H]1CC[C@@H]2[C@H](COC[C@@H](O)CN2Cc2ccc(F)cc2)O1)NCc1ccncn1 -1.34%, CN(C)C(=O)c1cccc(-c2ccc3c(c2)[C@H]2[C@H](CCN2C(=O)Cc2ccccc2)[C@H](CO)N3)c1 -7.24%, O=C(N[C@@H]1CC[C@@H](CCn2cc(-c3ccccn3)nn2)O[C@@H]1CO)c1ccccc1 40.7%, C[C@@H]1CN([C@@H](C)CO)C(=O)Cc2cc(NC(=O)Nc3ccc(F)cc3)ccc2O[C@@H]1CN(C)C(=O)NC1CCCCC1 0.811%, COc1ccc(NC(=O)Nc2ccc3c(c2)C(=O)N([C@H](C)CO)C[C@H](C)[C@H](CN(C)S(=O)(=O)c2ccc(OC)cc2)O3)cc1 8.74%, CC(=O)N1[C@@H](CO)[C@@H]2c3ccccc3N(S(=O)(=O)c3ccccc3)C[C@@H]21 4.39%, COc1ccc(-c2ccc3c(c2)[C@H]2[C@H](CCN2S(=O)(=O)c2ccccc2F)[C@H](CO)N3)cc1 -0.779%, CC(C)NC(=O)Nc1cccc2c1O[C@H](CN(C)S(=O)(=O)c1ccccc1)[C@@H](C)CN([C@@H](C)CO)C2=O -11.5%, COc1ccc(C#Cc2cnc3c(c2)C(=O)N([C@H](C)CO)C[C@H](C)[C@H](CN(C)C(=O)CC2CC2)O3)cc1 3.95%, O=C(Nc1cc(F)ccc1F)N1C[C@H]2[C@@H](c3ccccc31)[C@@H](CO)N2CC1CCCC1 -1.12%, COCC#Cc1cnc2c(c1)C(=O)N([C@@H](C)CO)C[C@@H](C)[C@@H](CN(C)C(=O)Nc1ccc(OC)cc1)O2 4.88%, Cc1noc(C)c1NC(=O)Nc1ccc2c(c1)CC(=O)N([C@@H](C)CO)C[C@@H](C)[C@@H](CN(C)Cc1ccc(Cl)c(Cl)c1)O2 -1.62%, CCOc1cc(/C=N/n2cnnc2)c(Br)cc1O 7.91%, Cc1noc(C)c1NC(=O)Nc1ccc2c(c1)C(=O)N([C@H](C)CO)C[C@H](C)[C@H](CN(C)Cc1ccc(C(=O)O)cc1)OCCCC[C@H](C)O2 -1.31%, C[C@@H]1CCCCO[C@@H](CN(C)S(=O)(=O)c2cn(C)cn2)[C@H](C)CN([C@H](C)CO)C(=O)c2cc(NC(=O)NC3CCCCC3)ccc2O1 -15%, Cc1noc(C)c1NC(=O)N[C@H]1C=C[C@@H](CC(=O)Nc2ccccc2)O[C@H]1CO -3.76%, COc1ccc(-c2ccc(CNCCCN3CCOCC3)o2)cc1Cl 2.81%, C[C@H]1CN([C@@H](C)CO)C(=O)c2cccc(NC(=O)Nc3ccccc3)c2O[C@H]1CN(C)Cc1ccc(C(F)(F)F)cc1 7.66%, CN1CCN(C(=O)C[C@H]2CC[C@H]3[C@H](COc4ccc(NC(=O)C5CC5)cc4C(=O)N3C)O2)CC1 -1.07%, CCc1n[nH]c(=S)n1/N=C/c1c[nH]c2ccc(Br)cc12 -4.96%, CC(C)c1ccc(Cc2nnc(NCCCO)[nH]c2=O)cc1 -6.28%, CCNC(=O)C[C@H]1CC[C@@H](NC(=O)C2CCOCC2)[C@@H](CO)O1 -5.26%, O=C(Nc1cc(F)ccc1F)N1CCCCN2[C@H](C1)[C@H](c1ccc(-c3cccnc3)cc1)[C@@H]2CO -4.21%, CC(=O)N(C)C[C@H]1Oc2cc(-c3ccc(C)cc3)ccc2S(=O)(=O)N([C@@H](C)CO)C[C@@H]1C -9.76%, Cc1cccc(S(=O)(=O)N[C@H]2CC[C@@H](CCNS(=O)(=O)c3ccccc3F)O[C@H]2CO)c1 1.77%, C[C@H]1CN([C@@H](C)CO)C(=O)Cc2cc(NC(=O)CCC(F)(F)F)ccc2O[C@H]1CN(C)C(=O)NC1CCCCC1 -6.06%, CCN(C[C@@H]1[C@H](c2ccccc2)[C@@H](CO)N1CC1CC1)C(=O)c1ccccn1 1.43%, C[C@@H]1CN([C@@H](C)CO)C(=O)c2cc(C3=CCCC3)cnc2O[C@@H]1CN(C)C(=O)Cc1ccncc1 3.47%, O=C(NC1CCCC1)[C@H]1[C@H](CO)[C@H]2Cn3c(ccc(-c4ccccc4F)c3=O)[C@@H]1N2C(=O)CC1CC1 -1.58%, O=C(CCN1C(=O)C2C3C=CC(C3)C2C1=O)Nc1ccccc1F (centres undefined) -30.3%, CN(c1ccccc1)S(=O)(=O)c1ccc(C(=O)N2CCN(c3ccccc3Cl)CC2)cc1 -20.3%, Cc1c(NC(=O)C(=O)N/N=C/c2cccs2)c(=O)n(-c2ccccc2)n1C 4.89%, COc1ccccc1NC(=O)N[C@H]1CC[C@@H](CC(=O)N[C@@H](C)c2ccccc2)O[C@H]1CO -7.69%, COc1ccc(NC(=O)N(C)C[C@H]2OCCCC[C@@H](C)Oc3ccc(NS(=O)(=O)c4ccc(F)cc4)cc3C(=O)N([C@H](C)CO)C[C@H]2C)cc1 -5.89%, CCc1nnc(NC(=O)CCN(c2ccc(C)cc2)S(=O)(=O)c2ccccc2)s1 2%, COc1cccc(-c2coc3cc4oc(=O)c(CC(=O)O)c(C)c4cc23)c1 17.2%, C[C@H](CO)N1C[C@H](C)[C@@H](CN(C)Cc2ccc(-c3ccccc3)cc2)Oc2ccc(NC(=O)CCCN(C)C)cc2CC1=O 31.9%

inhibition, active:
COC(=O)CC1=NN(c2nc(C)cc(C)n2)C(=O)C1 13.9%, CCOc1ccc(-n2c(O)c(/C=N/Nc3nnc(C)c(=O)[nH]3)c3ccccc3c2=O)cc1 66.5%, Oc1c(C(c2ccccn2)N2CCOCC2)ccc2cccnc12 (centres undefined) 70.2%, COc1cc(-c2nnc(NC(=O)C3=COCCO3)o2)cc(OC)c1OC 45.2%, Cc1ccc(OS(=O)Nc2cccc3nccnc23)cc1 (centres undefined) 69.3%, Cc1n[nH]c(=O)nc1N/N=C/c1cccs1 67.8%, COC1=C(N2CCOCC2)C(=O)c2ccccc2C1=O 60.4%, Oc1ccc(N=Nc2nccs2)c(O)c1 80.9%, CNC[C@H]1Oc2cc(C#Cc3ccccn3)ccc2S(=O)(=O)N([C@H](C)CO)C[C@@H]1C 47.7%, C/C(=N\NC(=O)Cc1ccc(Cl)cc1)c1ccccn1 28.6%, COC(=O)C1=C(C)Nc2ncnn2C1c1cccnc1 (centres undefined) 18.7%, O=C1c2cccc3cccc(c23)C(=O)N1CCCCCc1n[nH]c(=S)o1 28.3%, O=C(Nn1cc(C(=O)N2CCN(c3ccccc3F)CC2)c2ccccc2c1=O)c1cnccn1 68.5%
